From PubChem BioAssay AID1851 (National Center for Advancing Translational Sciences (NCATS), 2009)
Screen size: about 16,000 compounds; about 4,000 (25%) were called active. About 26% were inconclusive and are not listed. Calls come from the whole dose curve; as a rule, active = well fitted curve in the direction sought with a large enough effect; inconclusive = small, poorly fitted or top-dose-only effect, or effect the other way; inactive = no such curve, though single readings can be large or run the other way. The list is a sample of the results.
% is set by controls: 0 for no effect and ±100 for the full control effect.

These compounds were tested against Cytochrome P450 2C9 (Homo sapiens) (UniProt P11712) (assay: Cytochrome panel assay with activity outcomes). Details: recombinant CYP, pro-luciferin dealkylation, luminescence, p450-cyp2c9; series mostly up to 57.1 µM; activity, negative = inhibition: at the top concentration.
Sequence of Cytochrome P450 2C9 (Homo sapiens) (P11712 whole entry, looked up): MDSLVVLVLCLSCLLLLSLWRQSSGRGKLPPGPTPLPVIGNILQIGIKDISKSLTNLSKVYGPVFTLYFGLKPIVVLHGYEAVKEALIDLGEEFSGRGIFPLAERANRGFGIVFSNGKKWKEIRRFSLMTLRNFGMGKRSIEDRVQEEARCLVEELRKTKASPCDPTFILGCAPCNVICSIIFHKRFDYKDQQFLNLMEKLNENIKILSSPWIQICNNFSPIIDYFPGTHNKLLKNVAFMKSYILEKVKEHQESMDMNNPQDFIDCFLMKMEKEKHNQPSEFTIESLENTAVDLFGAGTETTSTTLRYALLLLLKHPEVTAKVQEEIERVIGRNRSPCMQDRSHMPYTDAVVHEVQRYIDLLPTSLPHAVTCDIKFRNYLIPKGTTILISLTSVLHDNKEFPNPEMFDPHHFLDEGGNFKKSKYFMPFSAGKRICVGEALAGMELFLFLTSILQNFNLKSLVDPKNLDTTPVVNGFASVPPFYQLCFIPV
For Cc1nn(C)c(C(=O)NNC(=S)Nc2ccc(Cl)cc2)c1[N+](=O)[O-], the AC50 was 6.31 µM (active). Cc1ccc(C(=O)Nc2nc3ccccc3n3nnnc23)cc1 was tested, and the “activity, negative = inhibition” value was -12.8% (inactive). With CCCCN(C)Cc1c(C)[nH]c2ccc(Cl)cc2c1=O the “activity, negative = inhibition” value was -23.2% (inactive). For Cc1cc(O)c(C(C)C)cc1N=Cc1ccccc1O, the AC50 was 0.631 µM (active). For CCCOc1ccc(OCCNC2CCCC2)cc1, the “activity, negative = inhibition” value was -7.53% (inactive). For Cn1cccc1C(=O)N1CCC2(CCCN(C(c3ccccc3)c3ccccc3)C2)CC1, the AC50 was 12.6 µM (active). In the case of CC1CCC(C(=O)NC(C(=O)N2CCC(N3CCCCC3)CC2)C(C)C)CC1 (configuration not stated), the “activity, negative = inhibition” value is reported as -14.4% (inactive). O=c1c(-c2cc(F)cc(F)c2)nc2cnc(N3CCOCC3)nc2n1-c1ccccc1 was tested, and the “activity, negative = inhibition” value was -13.9% (inactive). For COc1cccc(/C=c2/s/c(=C(\C#N)C(=O)N3CCOCC3)n(-c3ccccc3)c2=O)c1, the “activity, negative = inhibition” value was -17.4% (inactive). CN1CCN(S(=O)(=O)c2ccc3[nH]cc(C(=O)O)c(=O)c3c2)CC1 was tested, and the “activity, negative = inhibition” value was -21.4% (inactive). CO[C@@H]1COC(=O)[C@H](C)NC(=O)C/C=C\[C@@H](C)[C@@H](NS(=O)(=O)c2ccc(C)cc2)COC(=O)C/C=C\[C@@H]1C was tested, and the activity, negative = inhibition was -0.567% [at 11.4 µM] (inactive). For COc1ccccc1C(c1nnnn1C(C)(C)C)N1CCN(Cc2ccncc2)CC1 (configuration not stated), the AC50 was 0.631 µM (active). In the case of COc1ccc(C(CNC(=O)c2cc(=O)[nH]c3ccccc23)N2CCCC2)cc1 (configuration not stated), the “activity, negative = inhibition” value is reported as 6.96% (inactive). For Cc1nnsc1SC(C)C(=O)O (configuration not stated), the “activity, negative = inhibition” value was -4.21% (inactive). With COc1ccc(C(=O)[C@H](Br)[C@H](Br)C(=O)O)cc1 the activity, negative = inhibition was -11.2% [at 11.4 µM] (inactive). With Fc1cccc(F)c1C(Nc1nncs1)Nc1nncs1 the activity, negative = inhibition was -6.71% [at 11.4 µM] (inactive). In the case of Fc1ccc(Nc2ncncc2-c2ccoc2)cc1, the “activity, negative = inhibition” value is reported as -24.6% [at 2.29 µM] (inactive). With Cc1cnc(CNc2ncnc3ccc(-c4ccccc4C(F)(F)F)cc23)cn1 the activity, negative = inhibition was -21.8% [at 2.29 µM] (inactive). In the case of OC[C@@H]1O[C@@H](n2cnc3c(NC4CCCC4)ncnc32)[C@@H](O)[C@H]1O, the AC50 is reported as “inactive”. With CC(C(=O)Nc1cccnc1)N1C(=O)C2C3C=CC(C3)C2C1=O (configuration not stated) the “activity, negative = inhibition” value was 24.1% (inactive). In the case of O[C@H](CNc1ccccn1)c1ccccc1, the activity, negative = inhibition is reported as -4.96% [at 11.4 µM] (inactive). For COc1ccc2nc(N)sc2c1, the “activity, negative = inhibition” value was -0.783% (inactive). For N#C/C(=C\Nc1ccccn1)C(=O)c1ccco1, the AC50 was 3.16 µM (active). With CS(=O)(=O)Nc1cccc(-c2ccc3ncnc(N4CCOCC4)c3c2)c1 the activity, negative = inhibition was -1.72% [at 2.29 µM] (inactive). O=C(Oc1ccccc1)N1CCC[C@@]2(CCN(c3ccncc3)C2)C1 was tested, and the AC50 was 10 µM (active). COC(=O)[C@@H]1[C@@H]2C[C@H]3c4[nH]c5cc(OC)ccc5c4CCN3C[C@@H]2C[C@H](OC(=O)c2cc(OC)c(OC)c(OC)c2)[C@H]1OC was tested, and the activity, negative = inhibition was -7.98% [at 25.6 µM] (inactive). In the case of O=C1C2Sc3[nH]c(=O)sc3C(c3ccccc3)C2C(=O)N1c1ccccc1 (configuration not stated), the AC50 is reported as 12.6 µM (active). CS(=O)(=O)Nc1cccc(-c2ccc3ncnc(NC4CCNCC4)c3c2)c1 was tested, and the activity, negative = inhibition was -5.87% [at 2.29 µM] (inactive). For COC(=O)C(Cc1ccc(OC(=O)c2ccc(Cl)cc2)cc1)N1Cc2ccccc2C1=O (configuration not stated), the AC50 was 3.16 µM (active). With Cc1ccc(-n2c(O)cnc2Nc2nc(C)cc(C)n2)cc1 the “activity, negative = inhibition” value was 4.21% (inactive). In the case of CN1CCN(c2ncc3nc(-c4cc(F)cc(F)c4)c(=O)n(C4CC4)c3n2)CC1, the AC50 is reported as 10 µM (active). In the case of Cn1c(=O)c2c(ncn2CN2CCN(Cn3cnc4c3c(=O)n(C)c(=O)n4C)CC2)n(C)c1=O, the activity, negative = inhibition is reported as 5.13% [at 11.4 µM] (inactive). CCOc1ccc(C(=O)NC(=S)N(Cc2ccccc2)Cc2ccccc2)cc1 was tested, and the AC50 was 10 µM (active). N#Cc1cccc(-c2ccc3ncnc(N4CCNCC4)c3c2)c1 was tested, and the activity, negative = inhibition was 20.7% [at 2.29 µM] (inactive). For CCCCCN=c1ccn(Cc2ccccc2)c2ccccc12, the AC50 was 0.316 µM (active). For O=C(NCc1cccnc1)c1sc2cc(Cl)ccc2c1Cl, the AC50 was 10 µM (active). With O=C(CN1C(=O)NC2(CCCC2)C1=O)NCCC1=CCCCC1 the “activity, negative = inhibition” value was -10.1% (inactive). COc1cccc(-c2nc(NCc3ccccc3)c3ccccc3n2)c1 was tested, and the AC50 was 1.26 µM (active). CN1c2ccccc2C(C)(C)C12C=Nc1c(cc(N3CCOCC3)c3ccccc13)O2 (configuration not stated) was tested, and the AC50 was 1.58 µM (active). With COC(=O)C1=C(C)NC(C)=C([N+](=O)[O-])[C@@H]1c1ccccc1C(F)(F)F the AC50 was 0.158 µM (active). With COc1ccc(OC)c(C2CC(=O)C3=C(C2)NC(=O)CC3c2ccc(O)c(OC)c2)c1 (configuration not stated) the AC50 was 11.2 µM (active). For CCCCOC(=O)C1=C(C)Nc2ncnn2C1c1cc(OC)ccc1OC (configuration not stated), the AC50 was 7.94 µM (active). For CCC(C)NC(=O)Cn1cnc2sc(C)cc2c1=O (configuration not stated), the “activity, negative = inhibition” value was -1.84% (inactive). For CC(=O)[C@@]1(O)Cc2c(O)c3c(c(O)c2[C@H](O[C@H]2C[C@H](N)[C@H](O)[C@H](C)O2)C1)C(=O)c1ccccc1C3=O, the “activity, negative = inhibition” value was -4.2% (inactive). In the case of O=C(/C=C/c1cccnc1)c1ccc(NC(=O)c2cccc(Br)c2)cc1, the AC50 is reported as 4.47 µM (active). With COc1ccc(NC(=O)/C(=C\c2cc(OC)c(OC)cc2[N+](=O)[O-])NC(=O)c2ccccc2)cc1 the AC50 was 7.94 µM (active). In the case of COc1ccccc1CNc1nc(-c2ccccc2CN(C)C)nc2ccccc12, the activity, negative = inhibition is reported as 5.51% [at 2.29 µM] (inactive). In the case of COc1ccc(OC)c(C2N(c3cc(C)on3)C(=O)C3CCCN32)c1 (configuration not stated), the “activity, negative = inhibition” value is reported as -0.725% (inactive). With O=C(Cn1ccc(=O)[nH]c1=O)Nc1ccc(C(=O)O)c(O)c1 the activity, negative = inhibition was -4.1% [at 11.4 µM] (inactive). In the case of CNc1nc(-c2ccccc2C(F)(F)F)nc2ccccc12, the activity, negative = inhibition is reported as 19.6% [at 2.29 µM] (inactive). For Cc1ccccc1NC(=O)/C(=C/c1ccccc1)c1ccccc1, the AC50 was 7.94 µM (active). For COc1ccc(-c2cc(C(F)(F)F)nc(N3CCOCC3)n2)cc1OC, the AC50 was 3.98 µM (active). In the case of O=C(c1ccncc1)N1CCC2(CC1)CCN(c1ncccn1)CC2, the AC50 is reported as 15.8 µM (active). With CC(=O)N1CCC2(CCN(Cc3ccccc3)CC2)CC1 the “activity, negative = inhibition” value was -0.802% (inactive). With COc1ccccc1NC(=O)CCc1c(C)[nH]c(=O)c(C#N)c1C the “activity, negative = inhibition” value was -3.94% (inactive). With O=C(c1cccc(F)c1)N1CCC2(CC1)CCN(c1cccc(-c3ccccc3)c1)CC2 the “activity, negative = inhibition” value was -3.94% (inactive). CC[N+](CC)(CC)CC(=O)Nc1c(C)cccc1C was tested, and the “activity, negative = inhibition” value was 9.55% (inactive). With Cc1cccc(OC2(c3ccccc3)OC(=O)c3ccccc32)c1C (configuration not stated) the AC50 was 3.16 µM (active). In the case of CSc1nc(NC2CCCC2)c([N+](=O)[O-])c(NC2CCCC2)n1, the AC50 is reported as 2 µM (active). O=C(COc1ccccc1C(=O)N/N=C\c1ccc(O)c(O)c1)N/N=C/c1ccc(O)c(O)c1 was tested, and the AC50 was 12.6 µM (active). With N#Cc1c(-c2cccs2)nc(SCC(=O)c2cccs2)[nH]c1=O the AC50 was 0.708 µM (active). COCCn1c(=O)c(-c2cc(F)cc(F)c2)nc2cnc(N(C)C)nc21 was tested, and the “activity, negative = inhibition” value was 20.2% (inactive). In the case of CCS(=O)(=O)N1CCN(c2c(Cl)cccc2[N+](=O)[O-])CC1, the AC50 is reported as 11.2 µM (active). In the case of Cn1c(CN2CCOCC2)nnc1SCc1ccccc1, the “activity, negative = inhibition” value is reported as 0.914% (inactive). In the case of CN(C)Cc1ccccc1-c1nc(NCc2ccccc2)c2ccccc2n1, the activity, negative = inhibition is reported as -6.5% [at 2.29 µM] (inactive). In the case of O=C1/C(=N\O)Cc2ccccc21, the “activity, negative = inhibition” value is reported as -18.6% (inactive). FC(F)(F)c1cc(-c2ccco2)nc(NCCc2ccccc2)n1 was tested, and the AC50 was 1.41 µM (active). Cc1nc2c(c(-c3ccccc3)c1C#N)C(=O)c1ccccc1-2 was tested, and the AC50 was 0.447 µM (active). For O=C(NNS(=O)(=O)c1ccc(Cl)cc1)c1cnn(-c2ccccc2)c1-n1cccc1, the AC50 was 1.78 µM (active). For Cc1cc(=O)[nH]c2c1c(C)nn2C1CCOC(C)(C)C1 (configuration not stated), the “activity, negative = inhibition” value was 26.1% (inactive). With CS(=O)(=O)Nc1cccc(-c2cc(NCc3ccccc3)ncn2)c1 the activity, negative = inhibition was 22.3% [at 2.29 µM] (inactive). For CCc1ccc(/C=C\C(=O)N2CCc3ccccc3C2)cc1, the AC50 was 22.4 µM (active). For Cc1cc(=O)c2c(O)c(O)ccc2o1, the “activity, negative = inhibition” value was 19.8% (inactive). COc1cccc(C2=NOC(C(=O)NCc3ccccn3)C2)c1 (configuration not stated) was tested, and the “activity, negative = inhibition” value was 14.7% (inactive). For O=C(c1ccc(C(F)(F)F)cc1)c1c[nH]c(C(=O)NCCCn2ccnc2)c1, the AC50 was 1.12 µM (active). With CC(C(=O)Nc1ccccc1Sc1ccccc1)N(c1ccccc1)S(C)(=O)=O (configuration not stated) the AC50 was 4.47 µM (active). For N[C@H](C(=O)O)[C@@H]1[C@@H](C(=O)O)C1(F)F, the “activity, negative = inhibition” value was -13.7% (inactive). For Cn1cc(-c2nc3cncnc3n(C3CC3)c2=O)c2ccccc21, the “activity, negative = inhibition” value was 9.43% (inactive). For CN1CCN(c2ccnc(-c3cccc(NS(C)(=O)=O)c3)n2)CC1, the activity, negative = inhibition was -3.66% [at 2.29 µM] (inactive). In the case of CC(=O)Nc1ccc(Nc2ncnc3c2cnn3-c2ccccc2)cc1, the AC50 is reported as 0.891 µM (active). With O=C(c1[nH]o[n+](=O)c1C(=O)c1csc2ccccc12)c1csc2ccccc12 the AC50 was 1.58 µM (active). Cc1oc(-c2cccs2)[n+]([O-])c1C was tested, and the “activity, negative = inhibition” value was -17.3% (inactive). In the case of Cc1cc(=O)[nH]c(-n2[nH]c3c(c2=O)CCCC3)n1, the “activity, negative = inhibition” value is reported as -22.4% (inactive). With O=C(Cn1ccnc1[N+](=O)[O-])NCCO the activity, negative = inhibition was -0.606% [at 25.6 µM] (inactive). With O=C(c1ccccc1)c1ccc(OCCn2cnc3ccccc3c2=O)cc1 the AC50 was 2.82 µM (active). Oc1ccc(-c2[nH]ncc2-c2ccc(Cl)cc2)c(O)c1 was tested, and the AC50 was 0.794 µM (active). CCc1ncc(CO)n1Cc1cccc2ccccc12 was tested, and the “activity, negative = inhibition” value was -1.15% [at 11.4 µM] (inactive).
